Experimental data reported in the supplement of paper PMC12645437, “Orthogonal IMiD-Degron Pairs Induce Selective Protein Degradation in Cells” (ACS Chemical Biology, 2025).
Over roughly 8,300 sequences, “log2 fold change of degron read counts, EGFP-low vs EGFP+ sorted cells (limma voom), compound-induced degradation” has its median near -1.1; the highest 2% begin near 3.2. Only a selection was taken, and the highest values are over-represented in it overall.

T1: CRBN, Q96SW2
T1 chain: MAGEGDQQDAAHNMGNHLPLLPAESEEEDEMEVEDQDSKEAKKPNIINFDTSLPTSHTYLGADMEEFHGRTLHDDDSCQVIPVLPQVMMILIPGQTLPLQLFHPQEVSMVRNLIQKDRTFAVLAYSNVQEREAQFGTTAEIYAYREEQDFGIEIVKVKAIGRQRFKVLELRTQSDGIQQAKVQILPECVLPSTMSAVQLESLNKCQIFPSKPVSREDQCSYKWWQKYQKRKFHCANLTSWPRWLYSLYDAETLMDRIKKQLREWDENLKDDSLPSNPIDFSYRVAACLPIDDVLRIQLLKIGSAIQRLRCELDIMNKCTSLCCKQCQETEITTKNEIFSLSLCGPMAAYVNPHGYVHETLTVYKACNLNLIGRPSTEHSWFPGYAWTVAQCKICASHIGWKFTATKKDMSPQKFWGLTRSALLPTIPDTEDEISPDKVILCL


Target: T1, CRBN, Q96SW2
Test: log2 fold change of degron read counts, EGFP-low vs EGFP+ sorted cells (limma voom), compound-induced degradation; higher = more compound-induced degradation of the degron-EGFP fusion; degrons are variants of IKZF1/3 zinc finger 2; compound dose not given here
Conditions: Jurkat, 18 h
Experimental: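 Pooled library of 8380 IKZF3 ZF2 degron mutants (positions 146-167 varied within the IKZF3 130-189 degron; only the varied core is printed, flanks not printed) fused to EGFP with IRES-mCherry, lentivirally expressed in Jurkat cells. mCherry+ cells were treated with one IMiD compound for 18 h (dose not stated) and FACS-sorted into EGFP-low and EGFP+ populations. Degron sequences were counted by NGS, and log2FC (EGFP-low vs EGFP+) was estimated by limma voom over 3 biological replicates.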

[1] = compound: compound 19 (5-tert-butyl-thalidomide)
[2] = compound: compound 22 (5-morpholino-thalidomide)
[3] = compound: compound 33 (diphenyl IMiD analogue)
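Further: pooled lentiviral library of zinc finger degron-EGFP fusions in mCherry-positive Jurkat cells, FACS-sorted after compound exposure, with degron abundance counted by next-generation sequencing.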

Sequence	log2 fold change of degron read counts [1]	log2 fold change of degron read counts [2]	log2 fold change of degron read counts [3]	log2 fold change of degron read counts (compound: thalidomide)
FRCEICGRPFTQKGNLLRHIKL [46F_47R_49E_50I_52G_53R_54P_55F_67L_, Q9UKT9]	-0.208	1.72	2.22	2.06
FNCPICGHTFTQKGNLLRHIKL [46F_47N_49P_50I_52G_53H_54T_55F_67L_, Q9UKT9]	-2.31	-2.29	-2.08	-2.24
FFCEICGRSFTQKGNLLRHIKL [46F_47F_49E_50I_52G_53R_54S_55F_67L_, Q9UKT9]	0.599	0.147	-0.0546	-0.893
FNCEQCGACFTQKGNLLRHIKL [46F_47N_49E_50Q_52G_53A_54C_55F_67L_, Q9UKT9]	-1.28	-2.78	-2.07	-2.41
FFCPICGHDFTQKGNLLRHIKL [46F_47F_49P_50I_52G_53H_54D_55F_67L_, Q9UKT9]	-2.5	-3.06	-2.39	-2.25
FLCEICGAYFTQKGNLLRHIKL [46F_47L_49E_50I_52G_53A_54Y_55F_67L_, Q9UKT9]	0.402	-0.763	0.888	1.03
FFCNICGAPFTQKGNLLRHIKL [46F_47F_49N_50I_52G_53A_54P_55F_67L_, Q9UKT9]	3.82	3.29	1.81	0.893
FQCNICGAPFTQKGNLLRHIKL [46F_47Q_49N_50I_52G_53A_54P_55F_67L_, Q9UKT9]	2.35	3.09	1.74	3.71
FHCNQCGAPFTQKGNLLRHIKL [46F_47H_49N_50Q_52G_53A_54P_55F_67L_, Q9UKT9]	-0.273	-1.39	-1.33	-1.72
FDCNICGAPFTQKGNLLRHIKL [46F_47D_49N_50I_52G_53A_54P_55F_67L_, Q9UKT9]	0.00765	0.55	-0.25	0.701
FACNICGAPFTQKGNLLRHIKL [46F_47A_49N_50I_52G_53A_54P_55F_67L_, Q9UKT9]	3	2.25	0.28	1.19
FSCNICGAPFTQKGNLLRHIKL [46F_47S_49N_50I_52G_53A_54P_55F_67L_, Q9UKT9]	2.52	2.26	1.18	1.71
FHCNICGAPFTQKGNLLRHIKL [46F_47H_49N_50I_52G_53A_54P_55F_67L_, Q9UKT9]	3.64	3.01	1.94	1.11
FKCNICGAPFTQKGNLLRHIKL [46F_47K_49N_50I_52G_53A_54P_55F_67L_, Q9UKT9]	1.75	0.553	-1.66	1.84
FMCNICGAPFTQKGNLLRHIKL [46F_47M_49N_50I_52G_53A_54P_55F_67L_, Q9UKT9]	2.52	3.05	3.24	2.42
